# Experimental data as given in PubChem BioAssay (NCI).
# Compounds without any hit were thinned out: in the full panel of roughly 79,000, 15% have a hit. A number with no mark means an inactive call. The source made the active and inactive calls. No stated cut-off is given here; in the data, active means growth inhibition above about 70%; inactive means the rest.
# Assay: NCI Yeast Anticancer Drug Screen. Data for the sgs1 mgt1 strain (AID 161);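 further: 0% = growth of cultures given vehicle only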
# Details: S. cerevisiae sgs1 mgt1 strain, at 50.0 µM, stronger effect = higher value
# How it was run: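 This yeast growth screen uses a strain with defined DNA-repair lesions; compound-treated growth is compared with vehicle-treated growth.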
row,SMILES,growth inhibition
1,C=C(CCC(C)C1CCC2(C)C3=C(CC(O)C12C)C1(C)CCC(O)C(C)(C)C1CC3)C(C)C(=O)O (stereo not given),84.8% (active)
2,CC(=O)O[C@H]1CC[C@]2(C)C3=CC[C@]4(C)[C@@H](C(C)=O)CC[C@H]4[C@@]34C=C[C@]2(C1)C1C(=O)OC(=O)C14 (stereo not given in full),29.4%
3,CCC1(c2ccc(N3C(=O)c4ccccc4C3=O)cc2)CCC(=O)NC1=O (stereo not given),86.3% (active)
4,O=C(NNS(=O)(=O)c1ccccc1)Nc1ccccc1,7.45%
5,CCN(CC)CCNc1c(C)ccc2cccnc12,29.4%
6,CCOC(=O)CCC(NC(=O)c1ccc(NC(OC)c2nc3cc(C(F)(F)F)ccc3nc2-c2ccccc2)cc1)C(=O)OCC (stereo not given),93.8% (active)
7,CCCC(O)C[N+](=O)[O-] (stereo not given),15.2%
8,O=C(Nc1cccc(Br)c1)Oc1cccc2cccnc12,85.3% (active)
9,C=C1CC(C)(COc2ccc3c(C)c(C)c(=O)oc3c2C)OC1=O (stereo not given),-10.7%
10,Cc1cc(Br)c(N2C3=C(CC4=C2CCCC4=O)C(=O)CCC3)c(Br)c1,97.8% (active)
11,CCN(CC)CC(O)CNc1ccc(C)c2sc3ccccc3c(=O)c12 (stereo not given),95.2% (active)
12,COC1/C=C/OC2(C)Oc3c(C)c(O)c4c(c3C2=O)C(=O)C=C(NC(=O)/C(C)=C\C=C\C(C)C(OC=O)C(C)C(O)C(C)C(OC(C)=O)C1C)C4=O (stereo not given),52.5%
13,OC(c1cc2ccccc2o1)c1cc2ccccc2s1 (stereo not given),70.4% (active)
14,Nc1nnc(-c2cc([N+](=O)[O-])cc([N+](=O)[O-])c2)o1,15.1%
15,CC1SC(=S)N(c2ccc(Cl)cc2)C1=O (stereo not given),45.5%
16,CCCCCCCCCC(=O)NN=C(C)C,-2.75%
17,O=C(/C=C/c1ccccc1)C1(c2ccccc2)CC1,68.9%
18,Nc1n[n+](-c2ccccc2)no1,56.6%
19,N#CC(C#N)=C(c1ccccc1)c1ccccc1,99.4% (active)
20,CS(=O)(=O)OCCCN(CCCOS(C)(=O)=O)c1ccc(C=Nc2ccc(-c3csc(COc4ccc(Br)cc4Br)n3)cc2)cc1,90% (active)

row,SMILES,growth inhibition
1,CSc1ncnc2ncn(C3OC(CO)C(O)C3O)c12 (stereo not given),15.2%
2,CNC(=O)c1ccc(OC)cc1C1(O)c2ccccc2CCc2ccccc21,80.5% (active)
3,O=[N+]([O-])c1ccc(Oc2c(Cl)cccc2Cl)cc1,5.4%
4,CN(C)C(=O)c1ccc(SC(=S)NCc2ccccc2)cc1,97.8% (active)
5,CC(C)c1ccc(C(=O)OC2CCCCC2)cc1,46%
6,O=C(Nc1ccc(C(=O)c2ccccc2)cc1)Nc1ccc(Cl)c(Cl)c1,94.8% (active)
7,O=C1c2ccccc2C(=O)c2sc(Nc3ccc(Cl)cc3)nc21,93.8% (active)
8,O=C1NC(=O)N(c2ccc([N+](=O)[O-])cc2)C1=O,-2.95%
9,CCN(CC)CCNc1nc(N)c2nc(-c3ccccc3)c(-c3ccccc3)nc2n1,90.5% (active)
10,CCCCCCCCOc1ccc(/C=C/C(C)=N/NC(N)=NC)cc1OC,38.7%
11,CC1=NN(C(=O)c2ccc(Cl)cc2)C(=O)C1N=Nc1ccc(S(=O)(=O)Nc2ncccn2)cc1 (stereo not given),10.8%
12,CCOC(=O)C(Br)C(Br)c1cccc([N+](=O)[O-])c1 (stereo not given),99.7% (active)
13,Cc1ccccc1N1CCN(c2c3c(nc4ccccc24)CCCCC3)CC1,97.2% (active)
14,O=S(=O)(O)SCCNCCCCCC1CCCCC1,65.5%
15,CC([N+](=O)[O-])C1(O)C(=O)c2cccc3cccc1c23 (stereo not given),42.2%
16,CCS(CC)(CC)CC1CCCC2=CCC(P(=O)(c3ccccc3)c3ccccc3)CC21 (stereo not given),87.8% (active)
17,O=C(O)C(CS)Nc1c2ccccc2nc2ccccc12 (stereo not given),65%
18,CCCCCCCCCCCC1C(C#N)C(=O)NC(=O)C1C#N (stereo not given),64.7%
19,O=C(O)CCSSCCCCCS(=O)O,7.95%
20,CC(C)CNc1cc(Cl)nc(N)n1,89.9% (active)

# Assay: NCI Yeast Anticancer Drug Screen. Data for the cln2 rad14 strain (AID 165);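 further: 0% = growth equal to vehicle treated cultures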
# Details: S. cerevisiae cln2 rad14 strain, at 5.0 µM (retest, dose inferred, filed as 0.5), stronger effect = higher value
# How it was run: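 Relative to vehicle controls, growth inhibition of compound-treated cln2 rad14 yeast was recorded.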
row,SMILES,growth inhibition
1,C=C(CCC(C)C1CCC2(C)C3=C(CC(O)C12C)C1(C)CCC(O)C(C)(C)C1CC3)C(C)C(=O)O (stereo not given),40%
2,CC(=O)O[C@H]1CC[C@]2(C)C3=CC[C@]4(C)[C@@H](C(C)=O)CC[C@H]4[C@@]34C=C[C@]2(C1)C1C(=O)OC(=O)C14 (stereo not given in full),4%
3,CCC1(c2ccc(N3C(=O)c4ccccc4C3=O)cc2)CCC(=O)NC1=O (stereo not given),-17%
4,O=C(NNS(=O)(=O)c1ccccc1)Nc1ccccc1,-1%
5,CCN(CC)CCNc1c(C)ccc2cccnc12,-1%
6,CCOC(=O)CCC(NC(=O)c1ccc(NC(OC)c2nc3cc(C(F)(F)F)ccc3nc2-c2ccccc2)cc1)C(=O)OCC (stereo not given),80% (active)
7,CCCC(O)C[N+](=O)[O-] (stereo not given),-1%
8,O=C(Nc1cccc(Br)c1)Oc1cccc2cccnc12,76% (active)
9,C=C1CC(C)(COc2ccc3c(C)c(C)c(=O)oc3c2C)OC1=O (stereo not given),30%
10,Cc1cc(Br)c(N2C3=C(CC4=C2CCCC4=O)C(=O)CCC3)c(Br)c1,10%
11,CCN(CC)CC(O)CNc1ccc(C)c2sc3ccccc3c(=O)c12 (stereo not given),12%
12,COC1/C=C/OC2(C)Oc3c(C)c(O)c4c(c3C2=O)C(=O)C=C(NC(=O)/C(C)=C\C=C\C(C)C(OC=O)C(C)C(O)C(C)C(OC(C)=O)C1C)C4=O (stereo not given),-5%
13,OC(c1cc2ccccc2o1)c1cc2ccccc2s1 (stereo not given),-12%
14,Nc1nnc(-c2cc([N+](=O)[O-])cc([N+](=O)[O-])c2)o1,6%
15,CC1SC(=S)N(c2ccc(Cl)cc2)C1=O (stereo not given),3%
16,CCCCCCCCCC(=O)NN=C(C)C,-67%
17,O=C(/C=C/c1ccccc1)C1(c2ccccc2)CC1,-55%
18,Nc1n[n+](-c2ccccc2)no1,45%
19,N#CC(C#N)=C(c1ccccc1)c1ccccc1,-33%
20,CS(=O)(=O)OCCCN(CCCOS(C)(=O)=O)c1ccc(C=Nc2ccc(-c3csc(COc4ccc(Br)cc4Br)n3)cc2)cc1,0%

row,SMILES,growth inhibition
1,CSc1ncnc2ncn(C3OC(CO)C(O)C3O)c12 (stereo not given),2%
2,CNC(=O)c1ccc(OC)cc1C1(O)c2ccccc2CCc2ccccc21,27%
3,O=[N+]([O-])c1ccc(Oc2c(Cl)cccc2Cl)cc1,-9%
4,CN(C)C(=O)c1ccc(SC(=S)NCc2ccccc2)cc1,7%
5,CC(C)c1ccc(C(=O)OC2CCCCC2)cc1,4%
6,O=C(Nc1ccc(C(=O)c2ccccc2)cc1)Nc1ccc(Cl)c(Cl)c1,30%
7,O=C1c2ccccc2C(=O)c2sc(Nc3ccc(Cl)cc3)nc21,58%
8,O=C1NC(=O)N(c2ccc([N+](=O)[O-])cc2)C1=O,9%
9,CCN(CC)CCNc1nc(N)c2nc(-c3ccccc3)c(-c3ccccc3)nc2n1,-1%
10,CCCCCCCCOc1ccc(/C=C/C(C)=N/NC(N)=NC)cc1OC,72% (active)
11,CC1=NN(C(=O)c2ccc(Cl)cc2)C(=O)C1N=Nc1ccc(S(=O)(=O)Nc2ncccn2)cc1 (stereo not given),-6%
12,CCOC(=O)C(Br)C(Br)c1cccc([N+](=O)[O-])c1 (stereo not given),92% (active)
13,Cc1ccccc1N1CCN(c2c3c(nc4ccccc24)CCCCC3)CC1,-3%
14,O=S(=O)(O)SCCNCCCCCC1CCCCC1,32%
15,CC([N+](=O)[O-])C1(O)C(=O)c2cccc3cccc1c23 (stereo not given),4%
16,CCS(CC)(CC)CC1CCCC2=CCC(P(=O)(c3ccccc3)c3ccccc3)CC21 (stereo not given),5%
17,O=C(O)C(CS)Nc1c2ccccc2nc2ccccc12 (stereo not given),17%
18,CCCCCCCCCCCC1C(C#N)C(=O)NC(=O)C1C#N (stereo not given),73% (active)
19,O=C(O)CCSSCCCCCS(=O)O,-10%
20,CC(C)CNc1cc(Cl)nc(N)n1,-2%
